A selection: hits, their analogues and other compounds. The true share with any hit is near 3.4%.
FBW7 activator: FBW7 E3 ligase activators, primary screen, biochemical, AlphaScreen, human; AID 1259310, 2017; normalized activity (activation), % at 26.1 µM; actives 0.13% (n = 650,000); AlphaScreen FBW7–phospho-cyclin E peptide binding, activator screen; in the data active means normalized activity above about 1.9%;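 further: purified mutant Fbw7 with reduced substrate affinity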
Target sequence (Q969H0 whole entry, looked up): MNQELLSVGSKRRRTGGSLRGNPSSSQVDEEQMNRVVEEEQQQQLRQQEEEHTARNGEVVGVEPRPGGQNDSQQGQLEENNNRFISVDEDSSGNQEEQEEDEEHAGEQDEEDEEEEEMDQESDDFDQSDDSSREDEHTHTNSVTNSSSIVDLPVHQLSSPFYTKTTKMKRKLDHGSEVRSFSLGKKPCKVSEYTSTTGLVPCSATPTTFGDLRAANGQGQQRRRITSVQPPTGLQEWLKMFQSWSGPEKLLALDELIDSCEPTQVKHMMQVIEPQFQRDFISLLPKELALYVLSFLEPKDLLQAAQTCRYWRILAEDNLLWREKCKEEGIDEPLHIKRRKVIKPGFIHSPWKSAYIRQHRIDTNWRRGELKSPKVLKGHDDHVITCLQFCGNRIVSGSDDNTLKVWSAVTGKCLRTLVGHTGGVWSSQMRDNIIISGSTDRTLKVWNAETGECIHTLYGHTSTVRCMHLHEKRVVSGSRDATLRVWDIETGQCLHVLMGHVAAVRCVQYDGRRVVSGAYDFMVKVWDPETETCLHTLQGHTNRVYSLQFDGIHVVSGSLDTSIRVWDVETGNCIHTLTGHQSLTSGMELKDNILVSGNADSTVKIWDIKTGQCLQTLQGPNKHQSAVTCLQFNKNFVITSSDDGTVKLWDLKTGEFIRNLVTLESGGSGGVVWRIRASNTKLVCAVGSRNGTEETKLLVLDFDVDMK
GPR151 ag: activators of human GPR151, primary screen, cell-based, PathHunter beta-arrestin, luminescence | G-protein coupled receptor 151 (Homo sapiens), Q8TDV0 | PathHunter beta-arrestin GPR151 cells | activation, % at 11.2 µM | actives 1% (n = 650,000) | AID 1508602, 2020; in the data active means activation above about 4.9%;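 further: 0% = median of compound wells and 100% = cells with positive control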
TEAD-YAP block: TEAD-YAP interaction inhibition, primary screen, TEAD-YAP interaction inhibitor project, luminescence, HEK-TIYL cells | TEAD-Gal4/YAP UAS-luciferase luminescence | actives 1.4% (n = 640,000) | inhibition, % at 9.12 µM | AID 1259422, 2018; in the data active means inhibition above about 32%;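 further: 0% = median of test compound wells and 100% = reference inhibitor wells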
MITF inh: MITF inhibitors, primary screen, biochemical, AlphaScreen, human; AlphaScreen MITF homodimerization, bead proximity signal; AID 1259374, 2018; inhibition, % at 2.6 µM; actives 0.91% (n = 650,000); in the data active means inhibition above about 50%;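 further: 0% = vehicle wells with protein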
GPR151 confirm: GPR151 activators, triplicate retest, confirmation, cell-based, PathHunter beta-arrestin, luminescence; 6,700 tested, under 10 active; activation, % at 11.2 µM; GPR151 PathHunter beta-arrestin cells, 90 min; % of EA-reagent control over plate median; AID 1508609, 2020; shares compounds with GPR151 ag;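 active means mean percent activation across replicates above the confirmation screen cutoff of 4.91%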
GPR119 ag: GPR119 activators in beta-arrestin cells, counter-screen for GPR151 activator project, cell-based, PathHunter beta-arrestin, luminescence, triplicate; shares compounds with GPR151 ag; 90 min; 0 = compound-well median, 100 = enzyme-acceptor control; activation, % at 11.2 µM; actives 0.3% (n = 6,700);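 active means mean percent activation in the counterscreen above 29.09%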;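 further: counterscreen on off-target GPR119 to flag nonselective hits from the GPR151 activator screen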
* = called active by the depositor; . = no result given; ! = not active in a repeat.

SMILES	FBW7 activator	GPR151 ag	TEAD-YAP block	MITF inh	GPR151 confirm	GPR119 ag
C=CCN(CC(=O)O)S(=O)(=O)c1ccc(C)c(C)c1	0	6.6*	4	6	1	17
COC(=O)c1ccc(NC(=O)/C=C/c2cccc3ccccc23)cc1	0	-1	8	-30	.	.
CCOC(=O)N1CCN(C(=S)Nc2cc(OC)ccc2OC)CC1	0	5.2*	7	10	0	1
Cc1nc2ccccc2n1CC1CCN(C(=O)Nc2ccccc2)CC1	0	1	-1	43	.	.
O=C(CC(NCCO)C(=O)O)Nc1ccccc1 (configuration not stated)	0	6.8*	1	-7	1	-1
O=C(Nc1nnc(SCc2cccc(F)c2)s1)C1CC1	0	12*	-4	11	1	4
Clc1ccc(OCCCCN2CCNCC2)cc1	0	2	-15	-2	.	.
Cc1cc(C)n2c(SCCO)nnc2n1	0	5.6*	10	8	0	-6
COc1ccc(C(=O)Nc2cc([N+](=O)[O-])ccc2Cl)cc1Cl	0	2	0	0	.	.
CCN(CC)C(=O)C1c2ccccc2C(=O)N(CCOC)C1c1cn(C)c2ccccc12 (configuration not stated)	0	0	3	-10	.	.
CCOc1ccc(C(C)NC(=O)c2ccc(F)cc2)cc1 (configuration not stated)	0	-1	0	5	.	.
COc1ccc(S(=O)(=O)NCc2ccncc2)cc1OC	0	5.4*	8	-25	1	-6
COCCCNS(=O)(=O)c1ccc(OC)c(I)c1	0	-1	-2	4	.	.
Cc1ccc(S(=O)(=O)N2CCN(c3ccc4nnc(C5CC5)n4n3)CC2)c(C)c1	0	0	-14	-6	.	.
OCCC1CN(Cc2ccc(-n3cccn3)cc2)CCN1Cc1ccccc1F (configuration not stated)	0	3	-1	1	.	.
COc1ccc(OCC(=O)O/N=C(\N)c2ccc(OC)c(OC)c2)cc1	0	8.2*	7	-9	0	10
O=C(c1ccco1)N1CCN(C(=S)NCC2CCCO2)CC1 (configuration not stated)	0	6.4*	9	-10	0	-2
Cc1ccc(CN(CC(=O)O)S(=O)(=O)c2ccc(Cl)cc2)cc1	0	1	-7	-11	.	.
COc1ccc(C(=O)NC2CC2)cc1OC1CCN(Cc2ccc(F)cc2F)CC1	0	5.6*	-22	-10	0	0
Cc1nc(Nc2ccncc2)cc(-c2ccncc2)n1	0	1	-7	13	.	.
CC(C)CCn1c(=O)c2sccc2n2c(CCCC(=O)NC3CC3)nnc12	0	5.0*	6	4	1	1
COC(=O)CSC1=C(C#N)C(c2ccc(C)s2)CC(=O)N1 (configuration not stated)	0	-1	7	10	.	.
COc1ccc(-c2nnc3sc(NC(=O)c4ccccc4C)nn23)cc1OC	0	8.8*	-2	0	0	1
O=c1oc2c(Br)cc(Br)c(O)c2s1	-1	1	-11	8	.	.
O=C(CCCOc1ccccc1)Nc1ccccc1C(=O)N1CCOCC1	0	9.4*	8	4	0	12
SMILES	FBW7 activator	GPR151 ag	TEAD-YAP block	MITF inh	GPR151 confirm	GPR119 ag
COc1ccc(C(=O)Nn2c(C3CC3)nc3cc(OC)c(OC)cc3c2=O)c(OC)c1	0	5.9*	1	2	0	-2
COCCOC(=O)C1=C(C)N(Cc2ccccc2)C(=O)NC1c1ccccc1F (configuration not stated)	0	2	0	-16	.	.
CN1CCN(S(=O)(=O)c2ccc(C3CCCCC3)cc2)CC1	0	5.3*	2	4	1	-2
C=CCN=C(N)SCc1nc2ccccc2c(=O)[nH]1	0	0	2	4	.	.
Cc1nc2c(C(=O)NC3CCCC(C)C3C)cnn2c(C)c1Cc1cccc(Cl)c1 (configuration not stated)	0	6.5*	2	6	0	4
NC(=O)c1c(NC(=O)c2cc3ccccc3oc2=O)sc2c1CCCCCC2	1	28*	-21	-2	0	-1
COc1ccc(C(=O)N2CCN(Cc3ccc4ccccc4c3)CC2)cc1	-1	7.7*	36*	47	1	-1
Cc1ccccc1-n1c(=O)c2ccccc2n(Cc2cc(=O)n3ccccc3n2)c1=O	0	-1	-6	-9	.	.
CC(C)CC(c1nnnn1Cc1ccco1)N1CCN(C2CCCCC2)CC1 (configuration not stated)	0	2	-1	-5	.	.
COc1cc(CCC(=O)NC2(c3ccccc3F)CCCC2)on1	0	1	-11	-8	.	.
CCOC(=O)c1sc2nc(C)nc(Nc3ccc([N+](=O)[O-])cc3)c2c1C	0	0	4	8	.	.
O=C(NC1c2ccccc2Oc2ccccc21)c1ccncc1	0	-1	-6	4	.	.
O=C1Nc2ccc3ccccc3c2C(c2ccccc2)N1 (configuration not stated)	1	9.1*	16	1	-1	-13
CC(=O)Nc1ccc2nc(Nc3nc4c(F)cccc4s3)sc2c1	0	0	-83	3	.	.
O=C(c1ccccc1F)N1CCN(CC2CC3C=CC2C3)CC1 (configuration not stated)	0	0	5	39	.	.
O=[N+]([O-])c1ccc2ncnc(N3CCN(Cc4ccc5c(c4)OCO5)CC3)c2c1	-1	12*	35*	4	1	3
C/C(=N/NC(N)=S)c1ccccc1[N+](=O)[O-]	0	5.6*	6	-2	-1	-8
Cc1cnc(-c2ccc(C(=O)N3CCN(C)CC3)cc2)nc1NCCCN1CCCC1=O	0	-1	5	-4	.	.
Fc1ccc(OCc2nn3c(-c4ccncc4)nnc3s2)cc1	-1	6.1*	7	3	0	-6
CCOc1ccc(C(=O)Nc2ccc(S(=O)(=O)NC(C)(C)C)cc2)cc1OCC	0	5.9*	2	24	1	-4
CC(=O)Nc1ccc(NC(=O)COc2ccc(Br)cc2C)cc1	0	8.7*	-23	11	0	-4
N#C/C(=C\c1ccc2c(c1)OCO2)C(=O)Nc1ccc(Cl)c([N+](=O)[O-])c1	0	6.0*	4	16	1	-12
COC(=O)C1=C(C)NC2=C(C(=O)CC(c3cccs3)C2)C1c1cccc(OC)c1 (configuration not stated)	0	3	22	-4	.	.
Cc1c(Cl)cccc1NC(=O)C1CCCN(c2nnc(N3CCCC3=O)s2)C1 (configuration not stated)	0	-2	-2	-4	.	.
CCOc1cnc(C(=O)NNC(=O)c2ccc(S(=O)(=O)N(C)C)cc2)o1	0	6.0*	1	-6	0	-4

Compound activity (PubChem BioAssay)
